The text below walks through data of PubChem BioAssay AID463115 (University of Pittsburgh Molecular Library Screening Center, 2010).

Each structure is given as a SMILES string. Out of some 220,000 compounds screened, about 130 (0.059%) were called active. The full list was thinned out, with actives kept by preference. Unmarked numbers belong to inactive results. Rule as the data show it: active = inhibition above about 25%; inactive = the rest.

Sequence of Furin (Homo sapiens) (P09958 108-714 limits assumed): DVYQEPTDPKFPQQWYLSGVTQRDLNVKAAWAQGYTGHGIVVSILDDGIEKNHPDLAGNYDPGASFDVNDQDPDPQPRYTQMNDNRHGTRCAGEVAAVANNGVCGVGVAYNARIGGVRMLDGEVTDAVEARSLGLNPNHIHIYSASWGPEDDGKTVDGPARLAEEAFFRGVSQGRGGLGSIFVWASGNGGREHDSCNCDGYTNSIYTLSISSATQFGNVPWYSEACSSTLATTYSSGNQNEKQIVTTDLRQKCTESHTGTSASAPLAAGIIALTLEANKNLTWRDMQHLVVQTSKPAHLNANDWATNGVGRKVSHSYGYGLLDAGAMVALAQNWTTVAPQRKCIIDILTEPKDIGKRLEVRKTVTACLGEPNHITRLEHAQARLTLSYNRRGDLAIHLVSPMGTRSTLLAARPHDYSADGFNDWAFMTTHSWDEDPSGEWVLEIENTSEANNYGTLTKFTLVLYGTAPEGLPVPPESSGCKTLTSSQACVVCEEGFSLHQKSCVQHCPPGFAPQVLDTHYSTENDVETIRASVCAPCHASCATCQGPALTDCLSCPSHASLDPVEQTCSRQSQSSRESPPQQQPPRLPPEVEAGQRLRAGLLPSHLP

This assay concerns the target Furin (Homo sapiens) (UniProt P09958). Kind of assay: furin protease activity blockers – biochemical, fluorescence intensity, primary screen (AID 463115). As to conditions: purified furin, fluorogenic substrate cleavage, active compounds read high; at 30 µM unless noted.
In the case of `CCn1c(-c2cccnc2Cl)nc2cc(C)c(C)cc21`, the inhibition is -16.4%.

As to `O=C(NCc1ccco1)C(=O)c1cn(CC(=O)N2CCCCCC2)c2ccccc12`, the inhibition was -16.3%.

Consider `O=C(NCCc1ccccn1)c1cc(-c2ccc(Cl)cc2)nc2ccccc12`, for which the inhibition is -20.1%.

Turning to `CCCCc1ccc(NC(=S)N2CCCC(CO)C2)cc1` (centres undefined), the inhibition is -6.03%.

Take `COc1ccc([N+](=O)[O-])cc1NC(=O)COC(=O)/C=C/c1ccco1`: the inhibition is -30.9%.

With `Cc1cc(C)n(-c2nnc(C)n2NC(=O)c2cccc(Cl)c2)n1`, the inhibition is -15.9% [at 20 µM].

With `COc1cc([C@H](Cc2ccccc2)NC(C)=O)oc(=O)c1`, the inhibition was -28.7%.

For `C/C(=N\Nc1nc2ccccc2[nH]1)c1cccs1`, the inhibition is -12.4%.

In the case of `S=C(NN=C1CCN(Cc2ccccc2)CC1)NC1CCCCC1`, the inhibition is -25.8%.

Turning to `CCOc1ccc(N2C(=O)/C(=C/c3ccc(C)o3)N(C)C2=S)cc1`, the inhibition is 3.15%.

Regarding `COc1cc(/C=N\NC(=O)c2nonc2N)c(OC)cc1Br`, the inhibition was -19.8%.

Turning to `O=C(O)Cc1csc(NC(=O)CSc2nnnn2-c2ccc(O)cc2)n1`, the inhibition was -27.1%.

With `O=S(=O)(NCC1CCCO1)c1cnc(Cl)c(Cl)c1` (centres undefined), the inhibition was -12.9%.

In the case of `COc1ccc(C(=O)NC(=S)Nc2ccc(Cl)cn2)cc1OC`, the inhibition is -15.4%.

For the molecule `CCC(=O)NC(Nc1nc2ccc(C)cc2s1)(C(=O)OC)C(F)(F)F` (centres undefined), the inhibition was -11.3% [at 20 µM].

Consider `CCOc1ccc(Oc2nc(C)cc(OC)n2)nn1`, for which the inhibition is -13.8%.

Turning to `O=C(CSc1nc2ccc([N+](=O)[O-])cc2[nH]1)c1ccc(Cl)cc1`, the inhibition was -10.5%.

On to `O=C(/C=C/c1ccccc1)Nc1nnc(SCC(=O)c2ccc3ccccc3c2)s1`, for which the inhibition was -20.8%.

With `CSc1nnc(SCc2nc3sc(C(=O)O)c(C)c3c(=O)[nH]2)s1`, the inhibition was -6.65%.

Regarding `CSc1ccccc1-c1nnc(-c2ccc(Cl)cc2)o1`, the inhibition was -17.9% [at 20 µM].

`Cc1ccc(NC(=O)C(=O)NCc2ccco2)c(C)c1`: the inhibition is -25.7%.

Turning to `CNC(=S)N/N=C/c1cn(Cc2ccc(C)cc2)c2ccccc12`, the inhibition was -4.13%.

Turning to `NC(N)=Nc1nc2ccc(Br)cc2c(=O)[nH]1`, the inhibition is -13.8%.

In the case of `OCCC1CN(Cc2cccn2-c2nccs2)CCN1CCc1ccccc1` (centres undefined), the inhibition was -12.8%.

On to `O=C(Nc1cccnc1)c1cc2cc(Br)ccc2oc1=O`, for which the inhibition is -18%.

For the molecule `CCc1cc(C(=O)OC)c(NC(=O)CC2Sc3ccc(C(F)(F)F)cc3NC2=O)s1` (centres undefined), the inhibition was -18.6%.

For `CNC(=O)c1[nH]cnc1C(=O)N[C@@H](CC(C)C)C(=O)OCc1ccccc1`, the inhibition was -29.8%.

For the molecule `O=C(Nc1ccccc1-c1nnn(CC(=O)N2CCCc3ccccc32)n1)c1cccc(Cl)c1`, the inhibition is -12.2% [at 20 µM].

Consider `Cc1cc(N=CC2=C(O)CCCC2=O)no1`, for which the inhibition is 42.3% (active).

Take `COc1cc(C)c(S(=O)(=O)N2CCOCC2)c(C)c1C`: the inhibition was -15.3%.

On to `CCC(C)(C)NC(=O)C(c1cccc(OC)c1OC)N(CC(C)C)C(=O)CCC(=O)Nc1cc(C)on1` (centres undefined), for which the inhibition was -14.8%.

Regarding `Cc1nc2ccccn2c1C(=O)NN=C1CCN(C)CC1`, the inhibition is -16.6%.

Regarding `Cc1cccc(-n2c(SCC(=O)Nc3cccc(S(=O)(=O)NC4=NCCCCC4)c3)nc3ccccc3c2=O)c1C`, the inhibition is -12.8%.

With `Oc1ccccc1N1CCN(C(=S)NCc2ccccc2)CC1`, the inhibition was -19.1%.

For `CC1=C(C)C(=O)OC(C(C)C2CCC3C4CC=C5CC(OC6OC(COC7OC(CO)C(O)C(O)C7O)C(O)C(O)C6O)CC(O)C5(C)C4CCC23C)C1` (centres undefined), the inhibition was -28.1%.

For the molecule `O=C(CNC(=O)COc1ccccc1)NCCc1ccccn1`, the inhibition was -14%.

As for `CCCCNC(=O)N1CCN(S(C)(=O)=O)CC1`, the inhibition is -17.1%.

As to `CCC(CC)c1nnc(NC(=O)c2nn(C)c(=O)c3ccccc23)s1`, the inhibition was -10.6%.

As to `C=C(C)C(=O)O[C@H]1C/C(C)=C\C(=O)/C=C(\C)[C@H](O)[C@@H]2OC(=O)C(=C)[C@@H]21`, the inhibition is -5.36%.

On to `CCn1c(=O)c([N+](=O)[O-])c(NCc2ccc3c(c2)OCO3)c2ccccc21`, for which the inhibition was -12.9%.

In the case of `COc1ccc(NC(=O)C(NC(C)=O)C(=O)NCc2ccccc2Cl)cc1` (centres undefined), the inhibition was -24.7% [at 20 µM].

For the molecule `CC(CC(=O)O)CC(=O)NNC(=O)c1cccc(Br)c1` (centres undefined), the inhibition is 4.22%.

Turning to `Clc1ccc(-c2nnc(-c3ccccc3)nc2N2CCSCC2)cc1`, the inhibition was -4.61% [at 20 µM].

For `CCOCN(C(=O)Cn1c(C(C)O)nc2ccccc21)c1c(C)cccc1CC` (centres undefined), the inhibition is -22.3% [at 20 µM].

Consider `CSc1ccc(C(=O)C2CCCN(C(=O)c3ccc(C)nc3)C2)cc1` (centres undefined), for which the inhibition is -11.4%.

Consider `Cc1cc2nc(-c3ccc(NC(=O)c4cccnc4)cc3)oc2cc1C`, for which the inhibition is -16%.

As for `CCC1C=C(c2ccccc2)C=CN=C1N(CC)CC` (centres undefined), the inhibition was -18.4%.

Regarding `S=c1[nH]nc(NCCc2ccccc2)s1`, the inhibition was -19.4%.

Turning to `O=C(NC1CCN(Cc2ccccc2)CC1)c1cc(Br)c(Br)[nH]1`, the inhibition is -27.8%.

On to `Cc1nc2sc(C(c3ccco3)N3CCC4(CC3)OCCO4)c(O)n2n1` (centres undefined), for which the inhibition is -16.3% [at 20 µM].

As for `CSc1ccc(C#N)cc1NC(=O)c1ccc(Cl)cc1`, the inhibition is -25.3% [at 20 µM].

In the case of `Cc1ccc(-c2cc(C(F)(F)F)n3ncc(C(=O)N4CCCCC4c4cccnc4)c3n2)cc1` (centres undefined), the inhibition was -31.6%.

In the case of `COc1ccc(NS(=O)(=O)c2ccc(Oc3c(C#N)cccc3C#N)cc2)cc1`, the inhibition was -15.9%.

For the molecule `CCc1cc(Br)ccc1NC(=O)C1CCCO1` (centres undefined), the inhibition is -9.19% [at 20 µM].

With `C#CCO[C@@H]1C[C@H](n2cnc3c(=O)[nH]c(NC(=O)C(C)C)nc32)O[C@@H]1CO`, the inhibition is -9.33%.

Take `Cc1nn(C)cc1C(=O)Nc1ccccc1Br`: the inhibition is -17.2%.

Take `COc1ccc(CCNc2cc(C)nc3c(-c4ccc(Cl)cc4)c(C)nn23)cc1OC`: the inhibition is 9.61%.

Regarding `C=CC(COCc1ccccc1)N(Cc1ccccc1)S(=O)(=O)c1ccccc1Br` (centres undefined), the inhibition is -14.6%.

With `O=C(/C=C/NNC(=O)c1cccc(Br)c1)c1ccccc1`, the inhibition is 0.209% [at 20 µM].

By inhibition is commonly meant the change of the read-out against control, counted positive when it falls.
